In PubChem BioAssay AID1159580 (chemical genetic matrix, 2015):
Where “and” joins values, the source holds several entries; their conditions need not be identical. Equal entries are not always repeated. The campaign covered roughly 5,500 compounds. About 2,000 (36%) were called active. Inconclusive results (about 18%) are left out. Rule as the data show it: active = normalized growth mostly below about 0.91 (no sharp cut-off); inconclusive = no clear call, values can overlap the other calls; inactive = mostly above about 0.92. Some of the results follow.

Assay: chemical genetic growth profiling, strain panel (AID 1159580);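 also: tested at 20 µM; growth read once vehicle control cultures reached saturation at 30 °C; 1 = growth at the plate median or of vehicle wells; lower values mean less growth of the strain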
Conditions: S. cerevisiae deletion strains, growth OD

Measured: normalized growth

OC[C@@H](O)[C@@H](O[C@@H]1O[C@H](CO)[C@@H](O)[C@H](O)[C@H]1O)[C@H](O)[C@@H](O)CO
inactive: locus YAL013W, strain DEP1, active compounds read low 1.01 | locus YAL021C, strain ccr4, active compounds read low 0.998 | locus YAL026C, strain drs2, active compounds read low 0.982 | locus YAL030W, strain snc1, active compounds read low 0.993 | locus YBL061C, strain skt5, active compounds read low 1.01 | locus YBR009C, strain hhf1, active compounds read low 1 | locus YBR021W, strain FUR4, active compounds read low 1.03 | locus YBR023C, strain chs3, active compounds read low 1 | locus YBR171W, strain sec66, active compounds read low 0.989 | locus YBR229C, strain ROT2, active compounds read low 1.01 | locus YBR231C, strain swc5, active compounds read low 0.996 | locus YBR279W, strain paf1, active compounds read low 0.979 | locus YCL011C, strain gbp2, active compounds read low 0.989 | locus YCL016C, strain dcc1, active compounds read low 1.01 | locus YCL029C, strain bik1, active compounds read low 1.02 | locus YCL061C, strain MRC1, active compounds read low 1 | locus YCL069W, strain vba3, active compounds read low 0.972 | locus YCR088W, strain abp1, active compounds read low 0.989 | locus YDL005C, strain med2, active compounds read low 0.985 | locus YDL035C, strain GPR1, active compounds read low 1.03 | locus YDL040C, strain nat1, active compounds read low 0.989 | locus YDL074C, strain BRE1, active compounds read low 1.01 | locus YDL101C, strain DUN1, active compounds read low 1.01 | locus YDL134C, strain PPH21, active compounds read low 1.01 | locus YDL185W, strain tfp1, active compounds read low 1.01 | locus YDL192W, strain arf1, active compounds read low 1.01 | locus YDR001C, strain nth1, active compounds read low 0.996 | locus YDR069C, strain doa4, active compounds read low 0.981 | locus YDR101C, strain arx1, active compounds read low 1 | locus YDR137W, strain rgp1, active compounds read low 1 | locus YDR150W, strain NUM1, active compounds read low 0.998 | locus YDR159W, strain sac3, active compounds read low 0.986 | locus YDR162C, strain NBP2, active compounds read low 0.979 | locus YDR195W, strain ref2 0.958 | locus YDR297W, strain sur2, active compounds read low 0.992 | locus YDR318W, strain mcm21, active compounds read low 1.04 | locus YDR334W, strain swr1, active compounds read low 0.984 | locus YDR335W, strain msn5, active compounds read low 0.992 | locus YDR388W, active compounds read low 1.01 | locus YDR392W, strain spt3, active compounds read low 0.951 | locus YDR502C, strain sam2, active compounds read low 0.994 | locus YEL003W, strain gim4, active compounds read low 0.989 | locus YEL037C, strain rad23, active compounds read low 0.966 | locus YEL061C, strain CIN8 (second series), active compounds read low 0.977 | locus YEL061C, strain CIN8, active compounds read low 1 | locus YER015W, strain faa2, active compounds read low 1 | locus YER016W, strain bim1, active compounds read low 0.996 | locus YER110C, active compounds read low 1.02 | locus YER111C, strain swi4, active compounds read low 0.972 | locus YER155C, strain BEM2 (second series), active compounds read low 1.02 | locus YER155C, strain BEM2, active compounds read low 0.987 | locus YER167W, strain BCK2, active compounds read low 1.06 | locus YFR010W, strain ubp6, active compounds read low 0.969 | locus YGL078C, strain dbp3, active compounds read low 0.987 | locus YGL086W, strain mad1, active compounds read low 1.03 | locus YGL167C, strain pmr1, active compounds read low 1.01 | locus YGL173C, strain kem1, active compounds read low 1 | locus YGL227W, strain vid30, active compounds read low 0.99 | locus YGL240W, strain doc1, active compounds read low 0.99 | locus YGL248W, strain PDE1, active compounds read low 1.01 | locus YGL253W, strain hxk2, active compounds read low 0.999 | locus YGR078C, strain PAC10, active compounds read low 1.02 | locus YGR135W, strain pre9, active compounds read low 1.03 | locus YGR229C, strain SMI1, active compounds read low 1.02 | locus YGR252W, strain gcn5, active compounds read low 1.07 | locus YHR013C, strain ard1, active compounds read low 0.989 | locus YHR027C, strain rpn1, active compounds read low 1 | locus YHR030C, strain SLT2, active compounds read low 1 and 0.993 | locus YHR079C, strain IRE1 (second series), active compounds read low 1.01 | locus YHR079C, strain IRE1, active compounds read low 1.02 | locus YHR094C, strain hxt1, active compounds read low 1.01 | locus YHR129C, strain ARP1, active compounds read low 1.01 | locus YHR142W, strain chs7, active compounds read low 0.998 | locus YHR200W, strain rpn10, active compounds read low 1.02 | locus YIL066C, strain RNR3, active compounds read low 1.01 | locus YIL073C, strain SPO22, active compounds read low 1.1 | locus YIL125W, strain kgd1, active compounds read low 1.01 | locus YIR030C, strain dcg1, active compounds read low 1.01 | locus YJL092W, strain hpr5, active compounds read low 0.991 | locus YJL095W, strain BCK1 (second series), active compounds read low 1 | locus YJL095W, strain BCK1, active compounds read low 1.02 and 0.987 | locus YJL115W, strain asf1, active compounds read low 0.98 | locus YJL129C, strain trk1, active compounds read low 1.01 | locus YJL134W, strain LCB3, active compounds read low 1.01 | locus YJL154C, strain vps35, active compounds read low 0.984 | locus YJL164C, strain tpk1, active compounds read low 1 | locus YJL166W, strain qcr8, active compounds read low 0.998 | locus YJL168C, strain set2, active compounds read low 1.01 | locus YJL187C, strain SWE1 (second series), active compounds read low 1.01 | locus YJL187C, strain SWE1, active compounds read low 0.992 | locus YJR043C, strain POL32, active compounds read low 1.07 | locus YJR066W, strain TOR1, active compounds read low 0.95
